# From ChEMBL document CHEMBL2218924, “A broad activity screen in support of a chemogenomic map for kinase signalling research and drug discovery” (Biochem J, 2013)
# Columns and labels:
# [1] = target: T1, CDK9/cyclin T1 (Homo sapiens) (UniProt O60563+P50750); conditions: at 1 µM
# [2] = target: T1, CDK9/cyclin T1 (Homo sapiens); conditions: at 10 µM
# [3] = target: T2, Serine/threonine-protein kinase Chk1 (Homo sapiens) (UniProt O14757); conditions: at 1 µM
# T2 sequence (whole entry): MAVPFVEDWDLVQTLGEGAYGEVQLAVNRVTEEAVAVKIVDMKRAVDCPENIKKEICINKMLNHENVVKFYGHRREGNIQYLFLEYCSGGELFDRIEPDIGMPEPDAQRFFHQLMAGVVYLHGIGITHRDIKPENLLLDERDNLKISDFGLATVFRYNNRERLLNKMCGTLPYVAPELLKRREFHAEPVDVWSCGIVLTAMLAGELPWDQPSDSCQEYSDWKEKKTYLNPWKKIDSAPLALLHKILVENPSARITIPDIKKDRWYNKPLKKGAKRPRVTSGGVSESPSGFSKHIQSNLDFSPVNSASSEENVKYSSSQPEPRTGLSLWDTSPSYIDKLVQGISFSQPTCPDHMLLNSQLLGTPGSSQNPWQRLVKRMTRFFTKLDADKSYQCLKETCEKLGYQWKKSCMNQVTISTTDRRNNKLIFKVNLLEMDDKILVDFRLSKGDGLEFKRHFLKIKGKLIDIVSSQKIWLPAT
# [4] = target: T2, Serine/threonine-protein kinase Chk1 (Homo sapiens); conditions: at 10 µM
# [5] = target: Serine/threonine-protein kinase Chk2 (Homo sapiens) (UniProt O96017); conditions: at 1 µM
# [6] = target: Serine/threonine-protein kinase Chk2 (Homo sapiens) (UniProt O96017); conditions: at 10 µM
# [7] = target: Casein kinase I isoform gamma-1 (Homo sapiens) (UniProt Q9HCP0); conditions: at 1 µM
# [8] = target: Casein kinase I isoform gamma-1 (Homo sapiens) (UniProt Q9HCP0); conditions: at 10 µM
# [9] = target: Casein kinase I isoform delta (Homo sapiens) (UniProt P48730); conditions: at 1 µM
# [10] = target: Casein kinase I isoform delta (Homo sapiens) (UniProt P48730); conditions: at 10 µM
# [11] = target: T3, Casein kinase II (Homo sapiens) (UniProt P67870+P68400+P19784); conditions: at 1 µM
# [12] = target: T3, Casein kinase II (Homo sapiens); conditions: at 10 µM
# [13] = target: Casein kinase II subunit alpha' (Homo sapiens) (UniProt P19784); conditions: at 1 µM
# [14] = target: Casein kinase II subunit alpha' (Homo sapiens) (UniProt P19784); conditions: at 10 µM
# [15] = target: Dual specificity protein kinase CLK2 (Homo sapiens) (UniProt P49760); conditions: at 1 µM
# [16] = target: Dual specificity protein kinase CLK2 (Homo sapiens) (UniProt P49760); conditions: at 10 µM
# [17] = target: Dual specificity protein kinase CLK3 (Homo sapiens) (UniProt P49761); conditions: at 1 µM
# [18] = target: Dual specificity protein kinase CLK3 (Homo sapiens) (UniProt P49761); conditions: at 10 µM
# [19] = target: Tyrosine-protein kinase CSK (Homo sapiens) (UniProt P41240); conditions: at 1 µM
# [20] = target: Tyrosine-protein kinase CSK (Homo sapiens) (UniProt P41240); conditions: at 10 µM
# Tyrosine-protein kinase CSK (Homo sapiens), sequence (P41240 2-450 limits assumed): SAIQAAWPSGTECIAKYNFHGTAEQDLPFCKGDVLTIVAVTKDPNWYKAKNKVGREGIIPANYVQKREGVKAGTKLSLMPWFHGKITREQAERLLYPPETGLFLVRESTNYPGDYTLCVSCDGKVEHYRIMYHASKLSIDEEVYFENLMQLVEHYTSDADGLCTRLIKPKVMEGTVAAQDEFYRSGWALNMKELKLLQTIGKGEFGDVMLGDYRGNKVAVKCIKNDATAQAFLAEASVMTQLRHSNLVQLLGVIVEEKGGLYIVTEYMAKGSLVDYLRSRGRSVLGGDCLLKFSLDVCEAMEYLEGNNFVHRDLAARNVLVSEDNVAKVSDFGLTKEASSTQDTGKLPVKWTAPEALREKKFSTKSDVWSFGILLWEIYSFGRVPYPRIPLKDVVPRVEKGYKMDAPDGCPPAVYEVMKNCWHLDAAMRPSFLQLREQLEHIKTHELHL
# Serine/threonine-protein kinase Chk2 (Homo sapiens), sequence (O96017 whole entry, canonical isoform): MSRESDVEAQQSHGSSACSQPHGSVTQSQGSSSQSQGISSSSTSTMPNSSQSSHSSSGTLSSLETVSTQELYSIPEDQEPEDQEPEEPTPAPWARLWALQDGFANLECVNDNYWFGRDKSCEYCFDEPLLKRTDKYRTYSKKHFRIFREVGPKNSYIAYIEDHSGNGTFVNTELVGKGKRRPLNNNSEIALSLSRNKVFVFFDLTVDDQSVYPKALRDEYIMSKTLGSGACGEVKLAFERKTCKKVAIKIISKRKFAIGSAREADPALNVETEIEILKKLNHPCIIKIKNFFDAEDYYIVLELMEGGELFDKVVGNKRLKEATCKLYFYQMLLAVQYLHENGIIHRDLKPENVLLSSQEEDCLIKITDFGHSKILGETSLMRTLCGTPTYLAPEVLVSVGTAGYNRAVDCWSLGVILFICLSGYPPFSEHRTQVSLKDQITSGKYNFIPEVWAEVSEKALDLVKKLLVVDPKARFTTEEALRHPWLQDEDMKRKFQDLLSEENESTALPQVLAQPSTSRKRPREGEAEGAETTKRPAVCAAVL
# Dual specificity protein kinase CLK2 (Homo sapiens), sequence (P49760 whole entry, looked up): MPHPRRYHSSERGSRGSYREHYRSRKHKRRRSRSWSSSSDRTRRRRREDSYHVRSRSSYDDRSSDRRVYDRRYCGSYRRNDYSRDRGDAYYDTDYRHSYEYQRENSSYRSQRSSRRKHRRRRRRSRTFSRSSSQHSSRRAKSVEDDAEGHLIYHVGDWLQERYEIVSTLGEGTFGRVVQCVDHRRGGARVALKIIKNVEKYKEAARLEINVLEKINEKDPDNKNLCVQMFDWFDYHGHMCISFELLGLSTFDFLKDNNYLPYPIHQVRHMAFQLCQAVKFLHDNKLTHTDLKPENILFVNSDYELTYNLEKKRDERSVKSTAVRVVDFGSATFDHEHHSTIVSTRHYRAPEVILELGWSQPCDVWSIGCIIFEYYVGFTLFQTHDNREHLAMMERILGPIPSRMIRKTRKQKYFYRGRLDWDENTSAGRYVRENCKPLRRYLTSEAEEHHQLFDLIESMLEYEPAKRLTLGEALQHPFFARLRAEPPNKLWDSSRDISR
# Casein kinase I isoform gamma-1 (Homo sapiens), sequence (Q9HCP0 whole entry, looked up, canonical isoform): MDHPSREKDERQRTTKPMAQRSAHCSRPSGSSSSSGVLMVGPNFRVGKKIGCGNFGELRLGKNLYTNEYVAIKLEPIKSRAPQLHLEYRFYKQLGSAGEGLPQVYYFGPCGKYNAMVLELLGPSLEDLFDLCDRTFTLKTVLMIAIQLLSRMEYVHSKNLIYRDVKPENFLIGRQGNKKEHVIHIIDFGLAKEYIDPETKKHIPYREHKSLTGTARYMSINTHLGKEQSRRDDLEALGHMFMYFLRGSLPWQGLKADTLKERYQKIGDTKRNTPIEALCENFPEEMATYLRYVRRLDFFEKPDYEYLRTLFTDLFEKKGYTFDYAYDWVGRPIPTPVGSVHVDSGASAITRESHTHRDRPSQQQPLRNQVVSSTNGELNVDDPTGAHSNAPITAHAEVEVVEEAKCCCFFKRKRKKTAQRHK
# T3 sequence (P19784 whole entry, looked up): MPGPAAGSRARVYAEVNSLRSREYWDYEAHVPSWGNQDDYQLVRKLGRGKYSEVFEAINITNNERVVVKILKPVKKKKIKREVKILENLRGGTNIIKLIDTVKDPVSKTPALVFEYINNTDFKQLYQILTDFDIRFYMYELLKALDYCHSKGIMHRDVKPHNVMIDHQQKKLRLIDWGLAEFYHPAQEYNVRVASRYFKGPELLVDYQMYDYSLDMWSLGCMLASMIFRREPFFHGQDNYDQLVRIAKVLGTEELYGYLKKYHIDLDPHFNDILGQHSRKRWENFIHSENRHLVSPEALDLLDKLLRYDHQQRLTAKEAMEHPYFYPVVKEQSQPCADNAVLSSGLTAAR
# T3 sequence (P67870 whole entry, looked up): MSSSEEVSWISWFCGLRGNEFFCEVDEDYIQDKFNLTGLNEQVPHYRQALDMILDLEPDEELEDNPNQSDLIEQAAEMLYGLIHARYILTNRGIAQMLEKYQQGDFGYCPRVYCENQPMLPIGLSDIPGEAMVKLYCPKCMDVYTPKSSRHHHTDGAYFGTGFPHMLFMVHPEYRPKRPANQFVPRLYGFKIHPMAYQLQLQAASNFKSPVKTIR
# T3 sequence (P68400 whole entry, looked up): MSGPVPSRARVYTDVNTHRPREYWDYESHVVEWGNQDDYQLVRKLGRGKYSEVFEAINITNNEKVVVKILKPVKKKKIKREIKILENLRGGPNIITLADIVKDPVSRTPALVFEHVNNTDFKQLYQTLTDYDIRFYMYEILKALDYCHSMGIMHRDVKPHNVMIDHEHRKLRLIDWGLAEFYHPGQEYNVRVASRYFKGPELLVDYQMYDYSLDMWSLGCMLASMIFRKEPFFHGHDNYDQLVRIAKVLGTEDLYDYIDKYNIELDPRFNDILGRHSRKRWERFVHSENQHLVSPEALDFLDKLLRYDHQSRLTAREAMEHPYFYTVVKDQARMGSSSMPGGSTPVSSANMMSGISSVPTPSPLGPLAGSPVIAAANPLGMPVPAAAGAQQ
# Casein kinase II subunit alpha' (Homo sapiens), sequence (P19784 whole entry, looked up): as the sequence (P19784 whole entry, looked up) above
# Dual specificity protein kinase CLK3 (Homo sapiens), sequence (P49761 whole entry, looked up): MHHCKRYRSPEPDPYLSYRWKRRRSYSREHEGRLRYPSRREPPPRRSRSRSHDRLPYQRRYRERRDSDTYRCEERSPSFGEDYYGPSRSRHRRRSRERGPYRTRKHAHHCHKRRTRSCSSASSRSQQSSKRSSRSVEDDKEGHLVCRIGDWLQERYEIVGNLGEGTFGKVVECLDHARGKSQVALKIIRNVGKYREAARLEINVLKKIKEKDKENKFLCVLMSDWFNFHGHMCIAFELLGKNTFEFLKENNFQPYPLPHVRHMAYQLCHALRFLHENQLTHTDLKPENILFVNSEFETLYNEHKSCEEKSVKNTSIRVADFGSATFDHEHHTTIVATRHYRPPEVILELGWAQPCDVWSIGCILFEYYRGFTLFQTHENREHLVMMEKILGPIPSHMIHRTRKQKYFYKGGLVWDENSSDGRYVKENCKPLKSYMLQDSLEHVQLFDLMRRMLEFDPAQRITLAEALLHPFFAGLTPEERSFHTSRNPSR
# Casein kinase I isoform delta (Homo sapiens), sequence (P48730 whole entry, looked up, canonical isoform): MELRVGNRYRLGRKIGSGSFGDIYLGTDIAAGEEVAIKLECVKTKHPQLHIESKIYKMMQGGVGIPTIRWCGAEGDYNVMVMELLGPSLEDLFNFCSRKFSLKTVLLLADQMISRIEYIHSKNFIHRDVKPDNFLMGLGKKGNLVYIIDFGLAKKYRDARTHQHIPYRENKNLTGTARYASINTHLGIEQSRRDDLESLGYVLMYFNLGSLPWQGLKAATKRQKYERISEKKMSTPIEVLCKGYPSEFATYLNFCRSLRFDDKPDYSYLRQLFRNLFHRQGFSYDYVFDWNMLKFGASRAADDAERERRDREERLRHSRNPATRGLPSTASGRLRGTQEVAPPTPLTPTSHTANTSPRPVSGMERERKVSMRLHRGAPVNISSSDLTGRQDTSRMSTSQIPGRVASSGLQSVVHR
SMILES,residual activity [1],residual activity [2],residual activity [3],residual activity [4],residual activity [5],residual activity [6],residual activity [7],residual activity [8],residual activity [9],residual activity [10],residual activity [11],residual activity [12],residual activity [13],residual activity [14],residual activity [15],residual activity [16],residual activity [17],residual activity [18],residual activity [19],residual activity [20]
CCOc1cc2ncnc(Nc3cccc(Br)c3)c2cc1OCC,94%,82%,85%,82%,91%,47%,91%,87%,84%,51%,89%,104%,113%,95%,102%,68%,92%,59%,95%,66%
CC(=O)O/N=C1\C(=C2\C(=O)Nc3cc(Br)ccc32)Nc2ccccc21,63%,51%,95%,65%,71%,26%,99%,82%,78%,48%,96%,90%,102%,89%,102%,65%,82%,76%,104%,86%
COc1cccc(-c2cc(=O)c3ccccc3o2)c1N,104%,108%,104%,90%,85%,72%,95%,88%,102%,87%,94%,96%,119%,106%,116%,105%,90%,71%,104%,111%
O=C1NC(=O)c2c1c1c3ccccc3[nH]c1c1[nH]c3cc(Br)ccc3c21,82%,76%,77%,47%,33%,30%,104%,88%,92%,90%,104%,94%,96%,86%,98%,87%,82%,81%,96%,84%
O=c1cc(-c2cccc3c2Sc2ccccc2S3)oc(N2CCOCC2)c1,100%,89%,97%,94%,106%,87%,101%,43%,92%,44%,106%,109%,107%,104%,104%,92%,100%,87%,103%,99%
O=C1Nc2ccccc2/C1=C1/Nc2ccccc2/C1=N\OCCC(O)CO (centres undefined),12%,7%,68%,33%,26%,3%,102%,55%,35%,9%,73%,22%,46%,3%,2%,4%,58%,25%,,
Oc1n[nH]c2nnc(-c3c(-c4ccccc4)nn4ccccc34)cc12,90%,99%,93%,81%,19%,11%,94%,83%,84%,54%,92%,82%,110%,91%,114%,118%,85%,96%,93%,84%
CO[C@H]1[C@@H](OC)C[C@H](C)[C@@H](OC)C2=CC(=O)C=C(NC(=O)/C(C)=C/C=C/[C@H](OC)[C@@H](OC(N)=O)/C(C)=C/[C@@H]1C)C2=O,100%,83%,96%,87%,91%,89%,91%,94%,90%,81%,88%,111%,99%,99%,100%,110%,88%,89%,108%,118%
Cc1nc(-c2ccccc2)c(-c2ccncc2)o1,111%,98%,102%,98%,91%,72%,111%,82%,44%,8%,103%,98%,102%,92%,114%,96%,82%,84%,108%,104%
COc1ccc(OC)c2c(=S)c3ccccc3[nH]c12,95%,83%,108%,88%,106%,68%,99%,77%,101%,74%,103%,79%,81%,97%,99%,74%,90%,81%,109%,105%
Cc1cc(Nc2nc(-c3ccccc3)nc3ccccc23)n[nH]1,76%,29%,54%,16%,22%,2%,,28%,96%,51%,43%,-2%,21%,-2%,10%,8%,53%,15%,102%,
CO[C@@H]1[C@H](N(C)C(=O)c2ccccc2)C[C@H]2O[C@]1(C)n1c3ccccc3c3c4c(c5c6ccccc6n2c5c31)C(=O)NC4,70%,58%,59%,65%,79%,54%,66%,49%,80%,69%,73%,97%,117%,102%,17%,9%,,4%,82%,78%
Cc1cccc(-c2[nH]c(C(C)(C)C)nc2-c2ccc3c(c2)OCO3)n1,,98%,88%,92%,91%,97%,101%,100%,69%,33%,,132%,,,,,90%,145%,,
N#CC(C#N)=C(N)/C(C#N)=C/c1ccc(O)cc1,,86%,90%,96%,88%,85%,83%,99%,82%,54%,91%,85%,120%,86%,,,87%,126%,,
Nc1cccc(-c2cc3c(Oc4cccc(O)c4)ncnc3[nH]2)c1,31%,5%,45%,11%,54%,12%,86%,49%,86%,44%,101%,105%,,,93%,50%,75%,63%,79%,21%
Cc1cc2ncc(-c3ccccc3)nc2cc1C,105%,85%,94%,92%,84%,89%,93%,87%,87%,55%,,,,,,98%,98%,96%,,
O=C1Nc2ccc(Br)cc2/C1=C\c1cc2c([nH]1)CCCC2,104%,97%,78%,81%,44%,42%,,,,,77%,117%,120%,,106%,101%,,53%,118%,102%
CO[C@H]1C[C@@H]2CC[C@@H](C)[C@@](O)(O2)C(=O)C(=O)N2CCCC[C@H]2C(=O)O[C@H]([C@H](C)C[C@@H]2CC[C@@H](O)[C@H](OC)C2)CC(=O)[C@H](C)/C=C(\C)[C@@H](O)[C@@H](OC)C(=O)[C@H](C)C[C@H](C)/C=C/C=C/C=C/1C,120%,98%,77%,,98%,85%,87%,101%,84%,109%,99%,98%,,105%,118%,137%,80%,95%,112%,95%
Oc1ccc(-c2nc(-c3ccc(F)cc3)c(-c3ccncc3)[nH]2)cc1,94%,65%,103%,92%,89%,68%,82%,59%,7%,-1%,107%,107%,122%,97%,123%,104%,94%,90%,126%,104%
Nc1nc(Nc2ccc(S(N)(=O)=O)cc2)nn1C(=S)Nc1c(F)cccc1F,0%,-1%,0%,-1%,4%,0%,4%,1%,59%,16%,100%,85%,95%,62%,-2%,2%,-4%,-5%,,99%
CC[n+]1c(/C=C/N(C)c2ccccc2)n(-c2ccccc2)c2ccc(-c3nc4ccccc4s3)cc21,119%,125%,94%,83%,92%,80%,84%,100%,87%,93%,109%,105%,134%,90%,109%,108%,91%,58%,103%,95%
c1ccc(-c2n[nH]c3c2oc2ccccc23)cc1,88%,78%,86%,89%,85%,57%,87%,73%,75%,33%,86%,,119%,94%,91%,80%,86%,14%,,
c1ccc(-c2n[nH]cc2-c2ccnc3ccccc23)nc1,103%,67%,89%,91%,90%,88%,89%,47%,25%,2%,104%,105%,,,,86%,86%,132%,,
c1ccc2c(-c3ccncc3)c[nH]c2c1,67%,20%,89%,80%,86%,100%,96%,95%,85%,81%,78%,95%,,90%,112%,85%,87%,108%,,
CN(C)CCCn1cc(C2=C(c3c[nH]c4ccccc34)C(=O)NC2=O)c2ccccc21,17%,3%,54%,17%,52%,16%,107%,,90%,79%,107%,101%,,104%,14%,2%,66%,21%,122%,100%
Cc1cncc2cccc(S(=O)(=O)N3CCCN(C(=O)CN)C[C@H]3C)c12,92%,71%,88%,93%,80%,83%,,,83%,,,,128%,98%,,,76%,98%,,
CC(=O)c1ccc(N2CCOCC2)cc1O,85%,74%,96%,93%,94%,91%,97%,97%,89%,94%,81%,108%,,93%,,101%,,91%,,
COc1cc2ncnc(N3CCN(C(=O)Nc4ccc(Oc5ccccc5)cc4)CC3)c2cc1OC,94%,48%,82%,80%,96%,96%,88%,79%,78%,89%,87%,105%,111%,65%,84%,55%,64%,68%,109%,113%
C[C@@H](N)[C@H]1CC[C@H](C(=O)Nc2ccncc2)CC1,97%,57%,107%,104%,103%,97%,102%,99%,103%,110%,,87%,93%,,97%,66%,99%,90%,106%,93%
N#Cc1cnc2cnc(NCc3cccnc3)cc2c1Nc1ccc(F)c(Cl)c1,93%,100%,3%,1%,49%,36%,,93%,79%,62%,,,,100%,,,84%,51%,93%,75%
